Compound activity (PubChem BioAssay)
HMGR II inh – blocks class II HMG-CoA reductase of Enterococcus faecalis; purified E. faecalis HMGR, NADPH absorbance 340 nm kinetic; inhibition, % at 10 µM; hit rate 0.41% among 190,000; AID 1066;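 active = inhibition above a set limit, the median over all tested compounds plus 3 SD, cut at about 9.5% in these data; inconclusive = no clear call, values can overlap the other calls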;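 note: enzyme runs in reverse so mevalonate oxidation gives rising NADPH absorbance; 0% = complete reaction with DMSO and 100% = background rate lacking mevalonate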
PHOSPHO1 block – inhibitors of human PHOSPHO1 phosphatase. Q8TCT1. recombinant PHOSPHO1, absorbance phosphatase assay. inhibition, % at 13.3 µM. hit rate 1.1% among 290,000; in the data active = inhibition above about 60%
Target sequence (Q8TCT1 whole entry, looked up): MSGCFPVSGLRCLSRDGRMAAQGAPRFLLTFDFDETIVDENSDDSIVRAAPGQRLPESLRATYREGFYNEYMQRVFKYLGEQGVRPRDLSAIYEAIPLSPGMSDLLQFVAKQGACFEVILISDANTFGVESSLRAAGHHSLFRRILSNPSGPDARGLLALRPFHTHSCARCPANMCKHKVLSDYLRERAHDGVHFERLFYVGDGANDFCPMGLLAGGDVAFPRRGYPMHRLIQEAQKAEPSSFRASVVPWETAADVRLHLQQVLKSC
PABP FP inh – blocks human PABP binding to poly(A) RNA | P11940 | fluorescence polarization | calls only at 35 µM | hit rate 1% among 290,000;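 note: calls also rest on retests at 20 µM and on dose response follow-up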
MLLE-PAM2 inh – inhibitors of microRNA-mediated deadenylation, human PABP1 MLLE binding | inhibition, % at 20 µM | GST-MLLE / FITC-PAM2 fluorescence polarization | hit rate 0.36% among 360,000 | P11940; in the data active = inhibition above about 35%, passing the limit was not always enough;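 note: plate controls were DMSO wells with GST-MLLE for no effect and wells lacking GST-MLLE protein for full effect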
eIF4H inh – inhibitors of RNA binding by human eIF4H. hit rate 0.94% among 290,000. eIF4H fluorescence polarization binding assay. inhibition, % at 35 µM. Q15056. AID 2012;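 note: calls also rest on retests at 20 µM and on dose response follow-up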
* hit, by the source's call; i = inactive; u = inconclusive; x = no result shown; + = active, no number. Most compounds without a hit are left out; they make up all but 2.4% or so of the library. Unless noted, the rule behind the calls is not given here.

SMILES	HMGR II inh	PHOSPHO1 block	PABP FP inh	MLLE-PAM2 inh	eIF4H inh
CSc1cccc(N2CC(C(=O)N3CCN(S(=O)(=O)c4ccccc4Cl)CC3)CC2=O)c1 (stereo not given)	x	x	x	27	x
COc1cc(OC)cc(C(=O)N[C@H](C(=O)NC2CCCc3ccccc32)C(C)C)c1 (stereo not given in full)	x	x	x	2	x
COC(=O)C1=C(O)/C(=C\c2cc(C)n(-c3ccc(F)cc3)c2C)N=C1C	-1	-27	+	10	59
Cc1cc(=O)n2c3ccccc3n(CC(O)CN3CCCC3)c2c1C#N (stereo not given)	-6	62*	i	-7	9
COC(=O)C(C)n1cnc2c(nnn2-c2ccc(C)cc2)c1=O (stereo not given)	x	5	i	11	-7
CC1CC(C)(C)NC(=S)N1CCC(=O)NCCc1ccc(Cl)cc1 (stereo not given)	1	8	i	-60	-16
O/N=C\c1cccn1-c1nccs1	-4	4	+	-2	10*
Cc1c(NC(=O)COc2cccc(Br)c2)c(=O)n(-c2ccccc2)n1C	x	32	i	-14	-18
c1cc2c(cc1C1=NNC(=NC3CC3)SC1)OCCO2	7	21	i	16	-2
Cc1cc(C(=O)O)c(CSCc2cc(C(=O)O)oc2C)o1	1	76*	i	28	0
COc1ccc(NS(=O)(=O)c2ccc(N3CCOCC3)c(NC(=O)c3ccccc3Cl)c2)cc1	-2	-3	i	5	0
CCCCOc1ccc(N2C(=O)C(C)CNC2=S)cc1 (stereo not given)	x	x	x	52*	x
CCn1c(CC(=O)Nc2ccccc2F)nnc1SCC(=O)NC1=NCCS1	x	x	x	4	x
COc1ccccc1C1CCCN1Cc1nc(-c2cc3c(cc2Cl)OCO3)oc1C (stereo not given)	-1	36	i	-3	2
Cc1cccc(NC(=O)CSc2nnc(-c3cc(C)[nH]n3)n2N)c1	x	44	i	2	-10
CCOC(=O)C1=C(O)C(=O)N(C2CCCCC2)C1	x	16	i	14	2
COC(=O)C(NNc1ccccc1)(NC(=O)c1ccccc1F)C(F)(F)F (stereo not given)	5	-63	i	-8	-7
O=C(Nc1ccc2c(c1)nc1n2CCSC1)c1ccco1	0	37	i	12	72*
O=C(O)CCCN1C(=O)/C(=C/c2cn(-c3ccccc3)nc2-c2cccs2)SC1=S	-1	72*	i	-12	57
Cc1[nH][nH]c(=O)c1C(c1c(C)[nH][nH]c1=O)c1cn(Cc2ccc(F)cc2)c2ccccc12	53*	7	i	20	6
COCc1ccc(CN2CCc3c([nH]c4ccccc34)C2CC(C)C)o1 (stereo not given)	0	20	+	-13	67
CCCc1cc(=O)[nH]c(SCc2ccc(F)cc2)n1	x	32	i	-4	-2
O=C1CCCC2=C1Sc1ccccc1N2	x	18	i	43*	43
CC1CCCCN1CC(=O)Nc1sccc1C#N (stereo not given)	-4	6	+	-22	75*
COC(=O)C(C)n1cnc2c(nnn2-c2ccc(OC)cc2)c1=O (stereo not given)	14*	21	i	-9	-8
SMILES	HMGR II inh	PHOSPHO1 block	PABP FP inh	MLLE-PAM2 inh	eIF4H inh
COc1cccc(OCc2nnc(SCC(=O)NCc3ccco3)n2CCc2ccccc2)c1	3	62*	i	-110	12
CCNC(=O)C(=O)Nc1cc2c3c(c1)CCC(=O)N3CCC2	x	65*	i	-10	-2
CCc1cc(C(=O)NNC(=S)Nc2cccc(C)c2)cs1	-8	-13	i	29	7
O=C(NCC1CCCO1)C(c1cccs1)N(C(=O)Cn1nnc(-c2cccs2)n1)C1CCCC1 (stereo not given)	6	1	i	-5	45
C=CCn1c(CCc2cc(C(C)(C)C)c(O)c(C(C)(C)C)c2)n[nH]c1=S	1	-103	i	-20	0
Cc1cc(C)n2nc(-c3sccc3-n3cccc3)cc2n1	-4	62*	i	-1	5
CC(=O)c1c(COC(=O)c2cccnc2)nc2ccccc2[n+]1[O-]	-3	88*	+	-123	5
O=C(NCc1ccccc1Cl)c1cc(C(=O)C2CC2)c[nH]1	x	34	i	1	-10
CN(c1ccc(Cl)cc1)c1cc2c(c3c1ccn3C)C1CCC2O1 (stereo not given)	x	x	x	-5	x
CCc1ccc(C(=O)NC(=S)Nc2ccc(N3CCOCC3)cc2)cc1	2	23	i	40*	-1
Cc1ccc(CNC(=O)CCCn2nc(C)c3c(C)n(-c4ccccc4)nc3c2=O)cc1	x	5	i	6	1
CCc1cc(CNC(=O)c2ccc(OC3CCN(C(C)=O)CC3)c(OC)c2)on1	x	67*	i	-10	6
CC(C)(C)c1nc(S(=O)(=O)c2ccc(Cl)cc2)c(N2CCOCC2)o1	-5	63*	i	25	3
O=C(O)/C=C/c1cnn(-c2ccccc2)c1	2	29	i	1	-4
O=c1c2c(nc3nc(NCc4cccc5ccccc45)[nH]n13)CCC2	2	53	i	2	1
CCCS(=O)(=O)NC(=O)C1(C)CCN(C(=O)c2ccccc2OC(C)=O)C1 (stereo not given)	x	x	x	-9	x
CCCN1CCc2c(sc(NC(=O)Cc3ccc(F)cc3)c2C(N)=O)C1	x	30	i	0	-5
Clc1ccc2nc(CSc3nnc4ccccn34)cn2c1	1	60*	i	-16	0
CN1C(=O)C(O)(CC(=O)c2cccs2)c2ccccc21 (stereo not given)	-2	-12	i	-8	-4
CCOC(=O)C(C#N)=C1CCN(Cc2ccccc2)CC1	x	44	i	9	81
N#Cc1c(-c2cccc(Cl)c2)[nH]c(=S)[nH]c1=O	x	28	i	53*	0
Cc1cc(O)c(C=Nc2ccc(Cl)cn2)c(=O)o1	-2	24	+	-2	59*
NC(=O)C1CCCNC1 (stereo not given)	x	8	+	-2	79*
CSc1ccc(C2Nc3cccc4cccc(c34)N2)cc1	x	14	+	0	90*
C/C(=N\NC(=S)Nc1cccc(C)c1)c1cccc(N)c1	-11	8	i	33	-2
SMILES	HMGR II inh	PHOSPHO1 block	PABP FP inh	MLLE-PAM2 inh	eIF4H inh
COCCn1nnnc1C(c1ccc(Cl)cc1)N1CCSCC1 (stereo not given)	-1	74*	i	-1	-5
Cc1ccc(C2CC(=O)c3cnc(N4CCc5ccccc5C4)nc3C2)cc1 (stereo not given)	-6	24	i	1	-4
C=CC[C@@H](CC(=O)N[C@H](CO)Cc1ccccc1)C(=O)NC[C@H](OC(=O)[C@@H](CC=C)Cc1ccc(F)cc1)c1ccccc1	x	x	x	6	x
O=C(CSc1ccccc1F)NC(=O)NC1CCCC1	x	x	x	10	x
CCOc1ccc(N2C(=O)CS/C2=C(\C(Cl)=C(Cl)Cl)[N+](=O)[O-])cc1	-4	86*	i	-17	-4
Cc1ccc(-n2c(C)cc3c2CCCC3=O)cc1	-4	-3	i	42*	20
